Results published in the supplement of paper PMC7411054.
Counter-ions that a name gives are not always drawn.

Columns and labels:
Experiment in all cases: phenotypically active (imaging signature differs from DMSO and reproducible) at any of 0.3-9 uM (binary (1 = active, 0 = inactive)); higher = active
Settings in all cases: treatment time: 24 h
[1] = test system: A549-ACTB-RAB5A
Summary of the method: (§1)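 Phenotypic activity depended on meeting both a deviation and a reproducibility criterion. The fifteen gene-edited A549, HepG2 and WPMY1 reporter lines were treated at 0.3, 1, 3 or 9 µM for 24 h, four wells each, then imaged live with features normalised to solvent control wells. Deviation required ≥3 of 4 wells past the 95th percentile of control Euclidean distances, and reproducibility a median replicate Pearson correlation above the 95th percentile of non-replicates.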

[2] = test system: A549-CANX-COX4
Summary of the method: as §1

[3] = test system: A549-GM130-SQSTM1
Summary of the method: as §1

[4] = test system: A549-TP53BP1-CLTA
Summary of the method: as §1

[5] = test system: A549-TUBA1B-RELA
Summary of the method: as §1

[6] = test system: HepG2-ACTB-RAB5A
Summary of the method: as §1

[7] = test system: HepG2-CANX-COX4
Summary of the method: as §1

[8] = test system: HepG2-GM130-SQSTM1
Summary of the method: as §1

[9] = test system: HepG2-TP53BP1-CLTA
Summary of the method: as §1

[10] = test system: HepG2-TUBA1B-RELA
Summary of the method: as §1

[11] = test system: WPMY1-ACTB-RAB5A
Summary of the method: as §1

[12] = test system: WPMY1-CANX-COX4
Summary of the method: as §1

[13] = test system: WPMY1-GM130-SQSTM1
Summary of the method: as §1

[14] = test system: WPMY1-TP53BP1-CLTA
Summary of the method: as §1

[15] = test system: WPMY1-TUBA1B-RELA
Summary of the method: as §1

Measured: phenotypically active

Cc1nc(=O)c2c([nH]1)CCSC2
inactive: [1] 0 | [2] 0 | [3] 0 | [4] 0 | [5] 0 | [6] 0 | [7] 0 | [8] 0 | [9] 0 | [10] 0 | [11] 0 | [12] 0 | [13] 0 | [14] 0 | [15] 0

O=C1NC(=O)/C(=C\c2cccc(C(F)(F)F)c2)S1
inactive: [1] 0 | [2] 0 | [3] 0 | [4] 0 | [5] 0 | [6] 0 | [7] 0 | [8] 0 | [9] 0 | [10] 0 | [11] 0 | [12] 0 | [13] 0 | [14] 0 | [15] 0

CCCCCCCCCCCCCCCCCCc1ccc(C(=O)/C=C/C(=O)O)cc1
inactive: [1] 0 | [2] 0 | [3] 0 | [4] 0 | [5] 0 | [6] 0 | [7] 0 | [8] 0 | [9] 0 | [10] 0 | [11] 0 | [12] 0 | [13] 0 | [14] 0 | [15] 0

CCCC(CCC)C(=O)O [Valproic acid, sodium salt]
inactive: [1] 0 | [2] 0 | [3] 0 | [4] 0 | [5] 0 | [6] 0 | [7] 0 | [8] 0 | [9] 0 | [10] 0 | [11] 0 | [12] 0 | [13] 0 | [14] 0 | [15] 0

O=C(O)C(CO)c1ccccc1 (stereo not given) [Tropic acid]
inactive: [1] 0 | [2] 0 | [3] 0 | [4] 0 | [5] 0 | [6] 0 | [7] 0 | [8] 0 | [9] 0 | [10] 0 | [11] 0 | [12] 0 | [13] 0 | [14] 0 | [15] 0

NCCNS(=O)(=O)c1ccc(Cl)c2ccncc12 [CKI 7 dihydrochloride]
inactive: [1] 0 | [2] 0 | [3] 0 | [4] 0 | [5] 0 | [6] 0 | [7] 0 | [8] 0 | [9] 0 | [10] 0 | [11] 0 | [12] 0 | [13] 0 | [14] 0 | [15] 0

CC(C)Cn1c(=O)n(C)c(=O)c2[nH]cnc21
inactive: [1] 0 | [2] 0 | [3] 0 | [4] 0 | [5] 0 | [6] 0 | [7] 0 | [8] 0 | [9] 0 | [10] 0 | [11] 0 | [12] 0 | [13] 0 | [14] 0 | [15] 0

O=C(O)[C@H](O)[C@@H](O)[C@H](O[C@@H]1O[C@H](CO)[C@H](O)[C@H](O)[C@H]1O)[C@H](O)CO [Lactobionic acid]
inactive: [1] 0 | [2] 0 | [3] 0 | [4] 0 | [5] 0 | [6] 0 | [7] 0 | [8] 0 | [9] 0 | [10] 0 | [11] 0 | [12] 0 | [13] 0 | [14] 0 | [15] 0

CC(C(=O)O)c1ccc(C(=O)c2cccs2)cc1 (stereo not given) [suprofen]
inactive: [1] 0 | [2] 0 | [3] 0 | [4] 0 | [5] 0 | [6] 0 | [7] 0 | [8] 0 | [9] 0 | [10] 0 | [11] 0 | [12] 0 | [13] 0 | [14] 0 | [15] 0

COc1cc(O)c2c(c1C1CCCN1)OC(c1ccc(O)cc1)CC2 (stereo not given) [Vochysine (4 dia/énantio)]
inactive: [1] 0 | [2] 0 | [3] 0 | [4] 0 | [5] 0 | [6] 0 | [7] 0 | [8] 0 | [9] 0 | [10] 0 | [11] 0 | [12] 0 | [13] 0 | [14] 0 | [15] 0

OCC(CO)N[C@H]1C[C@](O)(CO)[C@@H](O)[C@H](O)[C@H]1O [Voglibose]
inactive: [1] 0 | [2] 0 | [3] 0 | [4] 0 | [5] 0 | [6] 0 | [7] 0 | [8] 0 | [9] 0 | [10] 0 | [11] 0 | [12] 0 | [13] 0 | [14] 0 | [15] 0

CCCCOc1cc(C(=O)OCCN(CC)CC)ccc1N [oxybuprocaine]
inactive: [1] 0 | [2] 0 | [3] 0 | [4] 0 | [5] 0 | [6] 0 | [7] 0 | [8] 0 | [9] 0 | [10] 0 | [11] 0 | [12] 0 | [13] 0 | [14] 0 | [15] 0
